According to PubChem BioAssay (NCI):
The panel holds about 79,000 compounds, 15% with a hit somewhere; the sample as a whole holds those more often. A number with no mark means an inactive call. The source made the active and inactive calls. No stated cut-off is given here; in the data, active means growth inhibition above about 70%; inactive means the rest.

Legend:
[1] = NCI Yeast Anticancer Drug Screen. Data for the rad52 strain (AID 147);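 further: 0% = growth of vehicle-treated control cultures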; settings: S. cerevisiae rad52 mutant growth inhibition, active compounds read high
In short: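 Compounds are applied to a genetically defined yeast strain lacking normal DNA damage repair, and inhibition of growth is expressed relative to cultures given vehicle only.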

[2] = NCI Yeast Anticancer Drug Screen. Data for the wt1 strain (AID 149);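 further: 0% = growth of vehicle-treated wt1 cultures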; settings: S. cerevisiae wt1 strain (SPY 50644) growth inhibition, active compounds read high
In short: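 Using yeast strain wt1, compound-induced growth inhibition was determined against vehicle-treated cultures.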

[3] = NCI Yeast Anticancer Drug Screen. Data for the rad50EPP+ strain (AID 151);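 further: 0% = growth of vehicle-treated control cultures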; settings: S. cerevisiae rad50 mutant strain, active compounds read high
In short: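 Compounds were applied to the rad50EPP+ yeast strain, which bears a defined DNA repair alteration, and growth inhibition was determined relative to vehicle-treated cultures.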

[4] = NCI Yeast Anticancer Drug Screen. Data for the rad50 strain (AID 155);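 further: 0% = growth of vehicle-only cultures of the same strain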; settings: S. cerevisiae rad50 strain growth inhibition, active compounds read high
In short: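 Relative growth inhibition (compound vs vehicle) was measured in yeast with a defined repair-gene alteration.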

[5] = NCI Yeast Anticancer Drug Screen. Data for the mec2-1 strain (AID 157); settings: S. cerevisiae mec2-1 strain, active compounds read high
In short: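 Strain: mec2-1 (DNA repair/cell cycle alteration). Compound exposure, then growth measured; inhibition expressed relative to vehicle.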

[6] = NCI Yeast Anticancer Drug Screen. Data for the rad14 strain (AID 159);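 further: 0% = growth of vehicle-treated control cultures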; settings: S. cerevisiae rad14 strain growth inhibition, active compounds read high
In short: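 Screen for anticancer potential: a yeast strain altered in DNA damage repair is grown with compound, and reduced growth is quantified against vehicle controls.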

[7] = NCI Yeast Anticancer Drug Screen. Data for the CLN2oe strain (AID 163);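 further: 0% = growth of vehicle-only control cultures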; settings: S. cerevisiae CLN2oe strain, active compounds read high
In short: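 Growth of a genetically modified yeast strain is measured after compound exposure and compared with cultures given vehicle alone.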

[8] = NCI Yeast Anticancer Drug Screen. Data for the cln2 rad14 strain (AID 165);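 further: 0% = growth equal to vehicle treated cultures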; settings: S. cerevisiae cln2 rad14 strain, active compounds read high
In short: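 Compounds are applied to the cln2 rad14 yeast strain, and growth is then compared with that of vehicle-treated cultures to give inhibition.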

[9] = NCI Yeast Anticancer Drug Screen. Data for the wt2 strain (AID 169);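 further: 0% = growth of vehicle-treated yeast cultures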; settings: S. cerevisiae wt2 strain growth inhibition, active compounds read high
In short: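 This strain belongs to a panel of yeast strains with defined genetic alterations in DNA damage repair or cell cycle control. Compounds are applied, and growth inhibition is measured against vehicle-treated cultures.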

[10] = NCI Yeast Anticancer Drug Screen. Data for the mlh1 strain (AID 171);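 further: 0% = growth of vehicle-treated control cultures of the same strain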; settings: S. cerevisiae mlh1 strain growth inhibition, active compounds read high
In short: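 Growth of the mutant yeast strain after compound exposure, expressed as inhibition relative to vehicle-only controls.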

[11] = NCI Yeast Anticancer Drug Screen. Data for the sgs1 strain (AID 173);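 further: 0% = growth of vehicle-only control cultures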; settings: S. cerevisiae sgs1 mutant, active compounds read high
In short: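 Growth of a yeast strain bearing a defined genetic alteration is measured after compound treatment. Inhibition is expressed relative to vehicle-only controls.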

[12] = NCI Yeast Anticancer Drug Screen. Data for the mlh1 rad18 strain (AID 175); settings: S. cerevisiae mlh1 rad18 strain growth inhibition, active compounds read high
In short: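 Read-out is yeast growth inhibition, calculated against vehicle-only controls. The compound was applied to a strain engineered with DNA damage repair alterations.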

[13] = NCI Yeast Anticancer Drug Screen. Data for the rad18 strain (AID 177); settings: S. cerevisiae rad18 mutant growth inhibition, active compounds read high
In short: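 Growth of the mutant yeast strain after compound exposure, normalised to vehicle-only cultures.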

[14] = at 5.0 µM (retest, dose inferred, filed as 0.5)
[15] = at 50.0 µM (retest, dose inferred, filed as 5.0)

## Cc1ccc(Nc2c3c(c(C#N)c4nc5ccccc5n24)CCCC3)cc1
[1]; at 1.2 µM
  growth inhibition: 6%
[1]; at 3.7 µM
  growth inhibition: 21%
[1]; at 11.0 µM
  growth inhibition: 24%
[1]; at 33.0 µM
  growth inhibition: 70% (active)
[1]; at 100.0 µM
  growth inhibition: 72% (active)
[2]; at 1.2 µM
  growth inhibition: 7%
[2]; at 3.7 µM
  growth inhibition: 26%
[2]; at 11.0 µM
  growth inhibition: 23%
[2]; at 33.0 µM
  growth inhibition: 40%
[2]; at 100.0 µM
  growth inhibition: 59%
[3]; at 1.2 µM
  growth inhibition: 14%
[3]; at 3.7 µM
  growth inhibition: 23%
[3]; at 11.0 µM
  growth inhibition: 27%
[3]; at 33.0 µM
  growth inhibition: 38%
[3]; at 100.0 µM
  growth inhibition: 31%
[4]; at 1.2 µM
  growth inhibition: 1%
[4]; at 3.7 µM
  growth inhibition: 32%
[4]; [14]
  growth inhibition: 31%
[4]; at 11.0 µM
  growth inhibition: 23%
[4]; at 33.0 µM
  growth inhibition: 71% (active)
[4]; [15]
  growth inhibition: 74% (active)
[4]; at 50.0 µM
  growth inhibition: 63.3%
[4]; at 100.0 µM
  growth inhibition: 70% (active)
[5]; at 1.2 µM
  growth inhibition: -15%
[5]; at 3.7 µM
  growth inhibition: 15%
[5]; [14]
  growth inhibition: 12%
[5]; at 11.0 µM
  growth inhibition: 11%
[5]; at 33.0 µM
  growth inhibition: 65%
[5]; [15]
  growth inhibition: 58%
[5]; at 50.0 µM
  growth inhibition: 66%
[5]; at 100.0 µM
  growth inhibition: 73% (active)
[6]; at 1.2 µM
  growth inhibition: 1%
[6]; at 3.7 µM
  growth inhibition: 10%
[6]; at 11.0 µM
  growth inhibition: 10%
[6]; at 33.0 µM
  growth inhibition: 25%
[6]; at 100.0 µM
  growth inhibition: 36%
[7]; at 1.2 µM
  growth inhibition: 20%
[7]; at 3.7 µM
  growth inhibition: 34%
[7]; at 11.0 µM
  growth inhibition: 21%
[7]; at 33.0 µM
  growth inhibition: 70% (active)
[7]; at 100.0 µM
  growth inhibition: 62%
[8]; [14]
  growth inhibition: 21%
[8]; [15]
  growth inhibition: 14%
[8]; at 50.0 µM
  growth inhibition: 72.8% (active)
[9]; at 1.2 µM
  growth inhibition: 4%
[9]; at 3.7 µM
  growth inhibition: -8%
[9]; at 11.0 µM
  growth inhibition: 59%
[9]; at 33.0 µM
  growth inhibition: 74% (active)
[9]; at 100.0 µM
  growth inhibition: 72% (active)
[10]; at 1.2 µM
  growth inhibition: -5%
[10]; at 3.7 µM
  growth inhibition: 15%
[10]; at 11.0 µM
  growth inhibition: 22%
[10]; at 33.0 µM
  growth inhibition: 78% (active)
[10]; at 100.0 µM
  growth inhibition: 78% (active)
[11]; at 1.2 µM
  growth inhibition: 30%
[11]; at 3.7 µM
  growth inhibition: 34%
[11]; at 11.0 µM
  growth inhibition: 29%
[11]; at 33.0 µM
  growth inhibition: 77% (active)
[11]; at 100.0 µM
  growth inhibition: 81% (active)
[12]; [14]
  growth inhibition: 28%
[12]; [15]
  growth inhibition: 68%
[12]; at 50.0 µM
  growth inhibition: 6.1%
[13]; at 1.2 µM
  growth inhibition: 6%
[13]; at 3.7 µM
  growth inhibition: 27%
[13]; at 11.0 µM
  growth inhibition: 38%
[13]; at 33.0 µM
  growth inhibition: 75% (active)
[13]; at 100.0 µM
  growth inhibition: 72% (active)
